# According to the supplement of paper PMC6378613:
# Compound: Cc1ccc(-c2ccc3c(ccc4sc5c(c43)NC[C@@H](C)NC5=O)n2)cn1
# Assay: kinase activity remaining relative to vehicle control; higher = less inhibition
# Experimental: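 In vitro radiometric kinase profiling of the MK2 inhibitor PF-3644022 at 0.1, 1 and 10 µM against a panel of kinases (MRC International Centre for Kinase Profiling, Dundee). Read-out is % kinase activity remaining relative to the vehicle control, mean of n=2.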
# Chain of UniProt P51617 (P51617 whole entry, looked up): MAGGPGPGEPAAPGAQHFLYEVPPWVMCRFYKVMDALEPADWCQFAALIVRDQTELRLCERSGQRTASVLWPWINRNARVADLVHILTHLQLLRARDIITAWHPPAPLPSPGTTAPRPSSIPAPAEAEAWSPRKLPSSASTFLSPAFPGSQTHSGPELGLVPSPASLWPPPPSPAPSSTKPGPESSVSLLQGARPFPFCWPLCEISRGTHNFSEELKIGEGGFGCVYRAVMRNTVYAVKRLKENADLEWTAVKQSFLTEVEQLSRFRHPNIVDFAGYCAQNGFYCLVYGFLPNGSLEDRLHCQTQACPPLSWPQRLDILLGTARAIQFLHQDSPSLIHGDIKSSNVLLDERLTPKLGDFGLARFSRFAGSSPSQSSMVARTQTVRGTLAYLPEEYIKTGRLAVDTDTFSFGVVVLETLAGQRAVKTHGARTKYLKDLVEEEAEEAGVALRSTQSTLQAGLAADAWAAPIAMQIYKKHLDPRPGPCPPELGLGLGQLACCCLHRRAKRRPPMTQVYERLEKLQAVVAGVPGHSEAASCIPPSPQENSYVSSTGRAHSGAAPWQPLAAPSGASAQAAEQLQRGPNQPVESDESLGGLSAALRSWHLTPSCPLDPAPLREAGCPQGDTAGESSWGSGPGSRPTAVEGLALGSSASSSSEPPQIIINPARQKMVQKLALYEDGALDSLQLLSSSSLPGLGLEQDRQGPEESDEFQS
# Chain of UniProt Q9BYT3 (Q9BYT3 whole entry, looked up): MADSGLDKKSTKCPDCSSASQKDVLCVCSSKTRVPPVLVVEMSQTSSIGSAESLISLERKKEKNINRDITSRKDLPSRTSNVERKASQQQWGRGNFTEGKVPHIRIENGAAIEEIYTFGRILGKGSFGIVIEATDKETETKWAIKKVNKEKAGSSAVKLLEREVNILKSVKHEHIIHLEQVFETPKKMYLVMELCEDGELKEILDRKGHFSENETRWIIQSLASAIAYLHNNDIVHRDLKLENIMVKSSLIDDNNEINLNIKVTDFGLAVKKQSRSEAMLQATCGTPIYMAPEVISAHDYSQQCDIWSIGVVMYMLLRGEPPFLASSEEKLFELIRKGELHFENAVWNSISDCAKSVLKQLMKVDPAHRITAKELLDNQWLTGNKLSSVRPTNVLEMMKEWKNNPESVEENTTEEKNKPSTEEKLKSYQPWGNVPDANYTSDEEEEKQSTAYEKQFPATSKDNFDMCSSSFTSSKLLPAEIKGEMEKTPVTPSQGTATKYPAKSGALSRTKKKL
# Chain of UniProt P50750 (P50750 whole entry, looked up): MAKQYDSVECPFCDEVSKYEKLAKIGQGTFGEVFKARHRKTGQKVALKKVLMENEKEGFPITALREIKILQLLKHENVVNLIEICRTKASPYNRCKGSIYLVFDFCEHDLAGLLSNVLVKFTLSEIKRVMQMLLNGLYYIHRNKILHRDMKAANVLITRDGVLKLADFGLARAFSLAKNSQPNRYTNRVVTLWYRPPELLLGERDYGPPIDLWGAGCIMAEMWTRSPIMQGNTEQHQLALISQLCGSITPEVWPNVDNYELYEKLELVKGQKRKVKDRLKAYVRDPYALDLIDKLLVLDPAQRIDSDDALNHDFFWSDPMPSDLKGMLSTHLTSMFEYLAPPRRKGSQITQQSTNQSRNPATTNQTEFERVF
# Chain of UniProt P28482 (P28482 whole entry, looked up): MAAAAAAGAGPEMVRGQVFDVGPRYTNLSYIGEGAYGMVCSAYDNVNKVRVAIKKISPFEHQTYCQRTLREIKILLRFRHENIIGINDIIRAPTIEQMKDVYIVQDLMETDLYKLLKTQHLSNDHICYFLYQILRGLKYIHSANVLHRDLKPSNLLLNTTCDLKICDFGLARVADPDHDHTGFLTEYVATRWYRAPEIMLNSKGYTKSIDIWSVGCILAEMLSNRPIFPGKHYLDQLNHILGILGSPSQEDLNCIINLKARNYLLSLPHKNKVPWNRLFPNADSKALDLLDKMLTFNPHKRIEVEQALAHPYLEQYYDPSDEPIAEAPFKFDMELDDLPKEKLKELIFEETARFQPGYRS
# Chain of UniProt P31749 (P31749 whole entry, looked up): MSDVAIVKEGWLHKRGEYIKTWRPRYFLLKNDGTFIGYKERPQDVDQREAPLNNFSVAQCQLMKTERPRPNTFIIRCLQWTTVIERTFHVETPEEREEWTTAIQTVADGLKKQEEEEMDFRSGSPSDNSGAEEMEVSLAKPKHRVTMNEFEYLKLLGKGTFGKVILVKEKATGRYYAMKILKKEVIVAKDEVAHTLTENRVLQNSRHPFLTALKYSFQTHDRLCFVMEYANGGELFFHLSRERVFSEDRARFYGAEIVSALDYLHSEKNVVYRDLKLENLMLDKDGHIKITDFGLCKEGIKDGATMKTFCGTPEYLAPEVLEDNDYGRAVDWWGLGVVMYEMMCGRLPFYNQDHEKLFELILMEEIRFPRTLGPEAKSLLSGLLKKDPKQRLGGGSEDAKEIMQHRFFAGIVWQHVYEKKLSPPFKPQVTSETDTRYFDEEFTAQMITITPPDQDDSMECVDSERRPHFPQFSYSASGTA
# Chain of UniProt Q15303 (Q15303 whole entry, looked up): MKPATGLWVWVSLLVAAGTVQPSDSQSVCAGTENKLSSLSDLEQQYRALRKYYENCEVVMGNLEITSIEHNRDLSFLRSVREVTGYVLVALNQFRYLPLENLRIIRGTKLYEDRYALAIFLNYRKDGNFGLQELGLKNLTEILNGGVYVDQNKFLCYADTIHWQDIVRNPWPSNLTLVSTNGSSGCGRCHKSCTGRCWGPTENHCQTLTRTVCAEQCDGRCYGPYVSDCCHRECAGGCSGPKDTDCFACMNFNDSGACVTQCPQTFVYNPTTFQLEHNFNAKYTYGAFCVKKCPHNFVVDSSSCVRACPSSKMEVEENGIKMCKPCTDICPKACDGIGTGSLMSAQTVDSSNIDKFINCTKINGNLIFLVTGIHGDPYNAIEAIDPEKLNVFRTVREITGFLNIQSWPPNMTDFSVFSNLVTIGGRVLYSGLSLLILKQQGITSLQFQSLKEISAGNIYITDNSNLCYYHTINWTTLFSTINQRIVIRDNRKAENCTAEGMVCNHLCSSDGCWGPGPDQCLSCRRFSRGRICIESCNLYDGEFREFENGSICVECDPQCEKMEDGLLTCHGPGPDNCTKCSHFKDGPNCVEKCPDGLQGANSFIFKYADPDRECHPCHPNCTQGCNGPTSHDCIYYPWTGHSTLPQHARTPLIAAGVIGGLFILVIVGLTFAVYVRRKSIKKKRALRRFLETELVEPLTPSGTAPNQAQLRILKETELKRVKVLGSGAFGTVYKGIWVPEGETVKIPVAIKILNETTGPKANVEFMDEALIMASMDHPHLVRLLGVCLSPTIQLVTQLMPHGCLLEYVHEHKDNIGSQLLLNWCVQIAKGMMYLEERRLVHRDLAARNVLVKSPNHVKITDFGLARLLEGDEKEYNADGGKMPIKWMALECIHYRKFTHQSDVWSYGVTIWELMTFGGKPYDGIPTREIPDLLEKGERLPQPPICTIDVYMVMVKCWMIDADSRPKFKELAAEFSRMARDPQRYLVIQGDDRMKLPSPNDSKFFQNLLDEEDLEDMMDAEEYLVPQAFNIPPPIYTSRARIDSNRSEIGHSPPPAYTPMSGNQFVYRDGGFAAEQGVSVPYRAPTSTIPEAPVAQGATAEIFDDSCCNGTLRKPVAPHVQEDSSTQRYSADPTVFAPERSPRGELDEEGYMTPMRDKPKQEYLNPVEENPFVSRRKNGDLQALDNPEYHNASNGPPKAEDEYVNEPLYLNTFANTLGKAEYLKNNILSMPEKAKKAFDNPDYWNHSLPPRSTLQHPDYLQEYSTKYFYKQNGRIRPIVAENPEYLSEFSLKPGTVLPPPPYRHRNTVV
# Chain of UniProt P51812 (P51812 whole entry, looked up): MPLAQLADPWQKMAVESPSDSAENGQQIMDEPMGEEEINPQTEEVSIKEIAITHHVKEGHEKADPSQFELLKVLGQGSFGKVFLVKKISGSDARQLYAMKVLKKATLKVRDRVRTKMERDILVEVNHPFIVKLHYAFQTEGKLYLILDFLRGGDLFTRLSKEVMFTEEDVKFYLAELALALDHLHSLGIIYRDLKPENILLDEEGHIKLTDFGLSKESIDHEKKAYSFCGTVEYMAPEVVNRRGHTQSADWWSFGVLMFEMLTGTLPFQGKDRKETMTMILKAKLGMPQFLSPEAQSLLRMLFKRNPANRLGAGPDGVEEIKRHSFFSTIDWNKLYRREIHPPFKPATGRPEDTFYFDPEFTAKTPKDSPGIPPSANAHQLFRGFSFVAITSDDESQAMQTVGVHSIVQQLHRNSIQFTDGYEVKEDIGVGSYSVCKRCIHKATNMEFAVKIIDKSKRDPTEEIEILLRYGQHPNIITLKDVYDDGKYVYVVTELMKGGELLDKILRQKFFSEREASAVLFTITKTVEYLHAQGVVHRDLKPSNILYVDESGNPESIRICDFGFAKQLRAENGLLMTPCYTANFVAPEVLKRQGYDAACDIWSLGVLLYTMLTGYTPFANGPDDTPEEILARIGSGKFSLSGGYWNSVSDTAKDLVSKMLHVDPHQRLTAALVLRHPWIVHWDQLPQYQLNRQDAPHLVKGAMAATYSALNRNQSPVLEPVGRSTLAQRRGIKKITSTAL
# Chain of UniProt P36507 (P36507 whole entry, looked up): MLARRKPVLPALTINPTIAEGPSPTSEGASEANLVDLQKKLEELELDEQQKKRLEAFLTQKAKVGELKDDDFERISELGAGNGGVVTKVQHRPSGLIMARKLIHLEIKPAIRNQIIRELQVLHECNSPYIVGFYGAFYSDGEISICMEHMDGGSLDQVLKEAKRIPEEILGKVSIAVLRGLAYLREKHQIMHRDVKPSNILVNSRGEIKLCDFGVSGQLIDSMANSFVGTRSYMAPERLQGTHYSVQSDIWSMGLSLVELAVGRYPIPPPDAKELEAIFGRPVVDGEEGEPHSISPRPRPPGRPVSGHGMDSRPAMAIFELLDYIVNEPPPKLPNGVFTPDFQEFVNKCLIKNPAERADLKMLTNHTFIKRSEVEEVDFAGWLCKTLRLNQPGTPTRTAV
Target,kinase activity remaining (inhibitor concentration 0.1 µM) [%],kinase activity remaining (inhibitor concentration 1 µM) [%],kinase activity remaining (inhibitor concentration 10 µM) [%]
HER4 (UniProt Q15303),92,105,99
MPSK1 (UniProt O75716),117,118,105
RSK2 (UniProt P51812),104,79,50
RSK1 (UniProt Q15418),106,100,76
ERK2 (UniProt P28482),102,84,81
SGK1 (UniProt O00141),116,112,112
SYK (UniProt P43405),94,98,82
p38 delta MAPK,108,103,94
JAK2 (UniProt O60674),101,102,79
PKC gamma,118,110,101
DYRK3 (UniProt O43781),111,84,40
PKB alpha (UniProt P31749),109,97,98
JNK1 (UniProt P45983),96,93,92
STK33 (UniProt Q9BYT3),105,83,38
MKK2 (UniProt P36507),113,108,79
MLK3 (UniProt Q16584),114,102,73
CDK9-Cyclin T1 (UniProt P50750),109,96,51
MARK3 (UniProt P27448),113,115,110
CAMKK beta,107,87,28
NEK2a (UniProt P51955),108,99,88
CK1 gamma 2,123,112,102
MAPKAP-K2,24,9,2
DAPK1 (UniProt P53355),103,62,15
OSR1 (UniProt Q8TAX0),113,112,118
DYRK2 (UniProt Q92630),101,105,52
IRAK1 (UniProt P51617),104,77,27
Src (UniProt P12931),110,116,100
TIE2 (UniProt Q02763),105,86,88
EPH-B4,110,106,99
